From PubChem BioAssay AID2685 (National Center for Advancing Translational Sciences (NCATS), 2010)
In all, about 320,000 compounds went through this assay and about 2,100 (0.66%) were called active. Inconclusive results (about 53%) are left out. Calls come from the whole dose curve; as a rule, active = well fitted inhibition curve with a large enough effect in the signal ratio, with a control signal flat (not every such curve was filed as active); inconclusive = small, poorly fitted or top-dose-only effect, or effect the other way, or a change in a side signal; inactive = flat fitted curve, though single readings scatter; the % refers to the signal ratio. For the sample, actives were picked, then their nearest neighbours and some compounds at random.

assay: qHTS Assay for Lipid Storage Modulators in Drosophila S3 Cells; settings: BODIPY lipid droplet fluorescence, 18-24 h, cells fed with added oleic acid; cell number change: measured here: cell count max response; series mostly up to 46.1 µM; lipid storage change, negative = inhibition: at the top concentration;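 for cell number change: cells counted by Cell Tracker Red CMTPX staining in the red channel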; for lipid storage change, negative = inhibition: % is set by controls: 0 for no effect and ±100 for the full control effect
Source text: NIH Molecular Libraries Probe Production Centers Network [MLPCN] NIH Chemical Genomics Center [NCGC] MLPCN Grant: 1 R03 MH085686-01 Assay Submitter (PI): Beller, Mathias; Max-Planck-Institut fur Biophysikalische Chemie NCGC Assay Overview: Storing lipids as a reservoir for energy or the anabolism of elementary metabolites is a common feature of probably all cells and is conserved from bacteria to humans. The universal cellular lipid storage organelle is the so-called lipid storage droplet (LD). Although ubiquitous, LDs share a simple structure composed of a hydrophobic core that harbors the storage lipids, which is shielded by a droplet-specific phospholipid monolayer to which proteins are attached. The current model of LD biogenesis involves an incorporation of the lipid core into the membrane leaflets of the endoplasmic reticulum (ER) followed by a subsequent budding-like maturation of a LD, which ultimately pinches off. Once released, LD volume can increase by localized lipogenesis or fusion of existing droplet. Storage lipids are re-mobilized enzymatically by lipase activity. Lipase regulation in the adipocyte is heavily studied and involves multiple components including catecholamine signaling, the LD-associated proteins Perilipin and comparative gene identification (CGI-58) and at least two lipases named hormone sensitive lipase (HSL) and adipocyte triglyceride lipase (ATGL). LD regulation outside of the adipocyte is poorly understood and only few components are known. However, there is an urgent need to learn more about ectopic fat depots as mislocalized storage of lipids, for example in the liver or muscle, is an eminent health problem associated with insulin resistance or the metabolic syndrome. We developed a laser-scanning cytometer assay to enable 1,536-well screening and combined the results of the small molecules screen with an RNAi database based on lipid storage.
Triacsin C (Sigma-Aldrich T-4540), an inhibitor of long-chain fatty acyl CoA synthetase that blocks synthesis of triglycerides, was used as a positive control for lipid under-storage. A total of 23 nL of compound solution of different concentrations were transferred to the assay plates using a Kalypsys pin tool equipped with a 1,536-pin array containing 10-nL slotted pins (FP1S10, 0.457-mm diameter, 50.8 mm long; V&P Scientific). One microliter of oleic acid (400 uM) was added, and the plate was lidded with stainless steel rubber gasket lined lids containing pinholes. […] Fluorescence was detected by excitation of the fluorophores with a 488-nm laser on an Acumen Explorer (TTP Lab Tech). The total intensity in channel 2 (500-530 nm) reflected lipid droplet accumulation. Cells were detected using channel 3 (575-640 nm) with 5-um width and 100-um depth filters. The ratio of the number of objects in PMT channel 2 over the number of objects in PMT channel 3 was also calculated. Percent activity was computed relative to an internal control (100% inhibited lipid droplet deposition due to the presence of 20 uM Triacsin C), which was added to 32 wells/plate.
Potency is the fitted concentration of half-maximal effect.

Compound	lipid storage change, negative = inhibition	cell number change [%]	Potency	outcome
O=C(Nc1ccccc1F)C(=O)c1cn(CC(=O)N2CCCCC2)c2ccccc12	8.05% (inactive)	-5.77	–	–
Cc1sc2ncnc(NCc3ccccc3)c2c1C	-23.9% (inactive)	–	–	–
CN1C(=O)/C(=C/c2cc(C(C)(C)C)c(O)c(C(C)(C)C)c2)NC1=S	9.04% (inactive)	–	–	–
O=C(c1cc(-c2ccc(Cl)cc2)on1)N1CCN(c2ccc(F)cc2)CC1	–	8.11	20.6 µM (active)	–
CC(C)(C)OC(=O)NCCCC(CCCNC(=O)OC(C)(C)C)C(=O)O	–	-6.12	16.4 µM (active)	–
CCOC(=O)CNC(=O)CSc1nc(Cc2cccs2)nc2ccccc12	-32.5% (inactive)	-11.5	–	–
CC(=O)NS(=O)(=O)c1ccccc1	–	-6.94	–	inactive
CC1CN(C(=O)c2ccccc2OCc2ccc(Cl)cc2Cl)CC(C)O1 (stereo unspecified)	–	-15	0.651 µM (active)	–
CC(C)c1ccc(/C=C2\SC(=O)N(CC(=O)NC3CCS(=O)(=O)C3)C2=O)cc1 (stereo unspecified)	–	-27.6	2.59 µM (active)	–
O=C(NCc1ccc(Cl)cc1)N1CCN(S(=O)(=O)c2ccccc2)CC1	-6.54% (inactive)	17.1	–	–
COc1ccc(/C=C2/SC(=S)N(CCC(=O)O)C2=O)cc1	-19.3% (inactive)	-16.6	–	–
CN(CCCNC(=O)CSc1cc(=O)n(C)c2ccc(Cl)cc12)Cc1ccccc1	–	-6.41	–	inactive
CCCC1(c2ccccc2)NC(=O)N(CC(=O)c2[nH]c(C)c(C(=O)OCC)c2C)C1=O (stereo unspecified)	–	-26.5	8.2 µM (active)	–
COC(=O)c1cc(C(=O)OCC(=O)NCc2cccs2)cc([N+](=O)[O-])c1	-3.38% (inactive)	-8.04	–	–
Cc1cccc(C)c1OCc1nnc(SCC(=O)Nc2ccccc2F)o1	29.6% (inactive)	-7.4	–	–
Cc1ccc2c(c1)[C@@H]1CN(C)CC[C@@H]1N2S(=O)(=O)c1ccc([N+](=O)[O-])cc1	3.92% (inactive)	-4.89	–	–
O=C(CCCCC(=O)NCCc1ccccc1)NCCc1ccccc1	-26.6% (inactive)	-15.5	–	–
CC(=O)c1ccc(S(=O)(=O)N2CCN(C(=O)c3ccccc3Cc3ccccc3)CC2)cc1	18% (inactive)	–	–	–
O=C(NCc1ccncc1)c1ccc(Cl)c(S(=O)(=O)N2CCOCC2)c1	9.55% (inactive)	18.6	–	–
Cc1cc(C)c(S(=O)(=O)Nc2nnc(C)s2)c(C)c1	-4.87% (inactive)	-0.995	–	–

Compound	lipid storage change, negative = inhibition	cell number change [%]	Potency	outcome
CC1CN(S(=O)(=O)c2cccc(-c3cn4cccnc4n3)c2)CC(C)O1 (stereo unspecified)	–	-27.2	–	inactive
Cc1cccc(CSc2nnc([C@@H]3CCCN3C(=O)OC(C)(C)C)o2)c1	0.387% (inactive)	6.08	–	–
O=C(N/N=C/c1ccncc1)c1ccc2c(c1)OCO2	5.26% (inactive)	-3.13	–	–
C(C#CCCCCCCCCC[n+]1ccccc1)#CCCCCCCCCC[n+]1ccccc1	–	2.42	13 µM (active)	–
CCCSC1=N/C(=C\c2ccc([N+](=O)[O-])o2)C(=O)S1	17.3% (inactive)	18.4	–	–
Cc1cc(NC(=O)CSc2ccc(F)cc2)no1	-13.1% (inactive)	–	–	–
CCOc1ccc(NC(=O)COc2ccc3c(c2)CCC3)cc1OC	0.757% (inactive)	-12.3	–	–
CC(=O)Nc1ccc2oc(-c3ccccc3)nc2c1	10.5% (inactive)	17.7	–	–
NC(=O)CSc1nccn1Cc1ccccc1	4.18% (inactive)	-3.05	–	–
Cc1nc(Nc2ccccc2Br)c2nnn(Cc3ccccc3)c2n1	-10.6% (inactive)	8.19	–	–
CCN1CCc2c(sc(NC(=O)c3ccc4ccccc4c3)c2C(N)=O)C1	-25.3% [at 0.369 µM] (inactive)	-8.56	–	–
CC(=O)N1CCc2cc(S(=O)(=O)Nc3ccc(C)cc3)ccc21	–	8.46	–	inactive
COc1cccc(CNC(=O)C(=O)NCCC2CCCCN2S(=O)(=O)c2ccccc2)c1 (stereo unspecified)	23.2% (inactive)	-8.33	–	–
CCCC(=O)Nc1c(-c2ccccc2Cl)c(=O)c2ccccc2n1C	-11.9% (inactive)	21.4	–	–
COc1ccc(NC(=O)/C=C/c2ccc(Br)o2)cn1	0.369% (inactive)	2.5	–	–
CC(=O)c1c(C)[nH]c(C(=O)Nc2ccccn2)c1C	–	-7.6	29.1 µM (active)	–
COc1ccccc1CNC(=O)COC(=O)c1cc(C)oc1C	4.54% (inactive)	0.0455	–	–
O=C(CC1C(=O)NCCN1Cc1ccc(-c2ccccc2)cc1)NCCOc1cccnc1 (stereo unspecified)	3.12% (inactive)	-0.0435	–	–
CCCCC[C@H](O)/C=C/[C@H]1C=CC(=O)[C@@H]1C/C=C\CCCC(=O)O	-2.66% (inactive)	10.2	–	–
Cc1nn(-c2ccccc2)c2[nH]c(=O)c(CNc3ccc(N4CCOCC4)cc3)cc12	–	-0.634	–	inactive

Compound	lipid storage change, negative = inhibition	cell number change [%]	Potency	outcome
COc1ccc(OCC(NS(=O)(=O)c2ccc(-n3cnnn3)cc2)C(C)C)cc1 (stereo unspecified)	–	–	0.13 µM (active)	–
Cc1ccc(C(=O)Cn2c3[n+](c4ccccc42)CC(O)CS3)cc1 (stereo unspecified)	8.6% (inactive)	25.2	–	–
CCCCCCCn1c(=N)n(CC(O)c2ccco2)c2ccccc21 (stereo unspecified)	-19.3% (inactive)	-4.47	–	–
CCc1ccc(NC2=CC(=O)CC(C)(C)C2)cc1	–	-10.8	16.4 µM (active)	–
CCC(C)NC(=O)CSc1nc2ccccc2c(=O)n1CCCN1CCCCC1 (stereo unspecified)	24.2% (inactive)	-2.07	–	–
COCCCNC(NC(=O)c1ccc(Cl)cc1)C(Cl)(Cl)Cl (stereo unspecified)	-10.7% (inactive)	18.7	–	–
CN(C)S(=O)(=O)N(CCN1CCOCC1)Cc1ccccc1F	–	6.57	9.2 µM (active)	–
CCCCCCCCCCCCOC(=O)C[N+](C)(C)C	-4.89% (inactive)	-12.3	–	–
COCCOC(=O)c1c(NC(=O)CNc2ccc(C)c(F)c2)sc(C(N)=O)c1C	9.19% (inactive)	3.82	–	–
CC(C)=C1C2CCC1C1C(=O)N(c3nc(-c4ccc(F)cc4)c(C)s3)C(=O)C21 (stereo unspecified)	–	-3.6	–	inactive
COC(=O)C1=NN(C(C)(C)CC(C)=O)C2C(=O)N(C3CCCCC3)C(=O)C12 (stereo unspecified)	-1.51% (inactive)	-0.806	–	–
CN(CC1CCCO1)S(=O)(=O)c1ccc(C(=O)Nc2ccc([N+](=O)[O-])cc2)cc1 (stereo unspecified)	–	-17.5	12.6 µM (active)	–
CCc1cccc(NC(=O)NC(=O)Cn2nnc(C(=O)OC)c2C(=O)OC)c1	23.6% (inactive)	1.8	–	–
CCOC(=O)c1ccc(NC(=O)c2nc[nH]c2C(=O)N2CCc3ccccc3C2)cc1	13.6% (inactive)	9.14	–	–
CC(C)[C@H](NC(=O)c1ccco1)C(=O)NCc1ccccc1	–	17.1	–	inactive
CCC(C(=O)NCc1ccc(F)cc1)N(Cc1ccco1)C(=O)c1snc(C(N)=O)c1N (stereo unspecified)	24.7% (inactive)	-6.14	–	–
CCc1ccc(NC(=O)c2cc(C)nn2-c2ccccc2)cc1	9.85% (inactive)	2.41	–	–
Cc1nc(-c2ccc(S(=O)(=O)Nc3cc(S(=O)(=O)N(C)C)ccc3C)s2)cs1	11.7% (inactive)	1.19	–	–
